Source: PubChem (several laboratories)
The list is not random: actives were taken first. Their share in the collection is about 27%.
CYP2C19 act: cytochrome P450 2C19 (human) activation | P33261 | recombinant CYP2C19, luciferin-H EGE luminescence; hits give high values; 0 = fully inhibited enzyme, 1 = untreated enzyme | activation factor at 5 µM | 96,000 tested, under 10 active | AID 1025;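 active = activation factor of at least 2 at 5 µM in the primary screen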;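 also: 0 = wells with 2.5 mM tranylcypromine and 1 = vehicle-only wells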
Target sequence (P33261 whole entry, looked up): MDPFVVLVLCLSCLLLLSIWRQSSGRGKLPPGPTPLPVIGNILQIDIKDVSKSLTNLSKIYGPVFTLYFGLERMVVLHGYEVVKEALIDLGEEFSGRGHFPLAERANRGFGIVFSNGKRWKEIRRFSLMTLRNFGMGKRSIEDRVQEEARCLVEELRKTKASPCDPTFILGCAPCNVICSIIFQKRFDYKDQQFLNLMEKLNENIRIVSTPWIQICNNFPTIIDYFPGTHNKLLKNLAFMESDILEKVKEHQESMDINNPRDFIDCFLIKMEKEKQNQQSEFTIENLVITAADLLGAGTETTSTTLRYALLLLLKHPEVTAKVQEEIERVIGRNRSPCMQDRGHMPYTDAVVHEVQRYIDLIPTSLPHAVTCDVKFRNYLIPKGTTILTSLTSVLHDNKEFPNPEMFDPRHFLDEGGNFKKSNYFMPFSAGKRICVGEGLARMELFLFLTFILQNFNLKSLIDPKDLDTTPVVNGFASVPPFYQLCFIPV
CYP2C9 inh: blocks human cytochrome P450 2C9. AID 777. hit rate 20% among 96,000. CYP2C9 Supersomes, luciferin-H conversion, luminescence. inhibition, % at 5 µM;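 active = blocking of liver enzyme CYP2C9 beyond about 50% at 5 µM, limit read from the data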
sEH inh: blocks human soluble epoxide hydrolase activity; P34913; recombinant human sEH enzymatic activity assay; inhibition, % at 2 µM; hit rate 0.34% among 91,000; AID 707; in the data active = inhibition above about 80%
CYP2C9 activ: CYP2C9 (human) activation. P11712. recombinant CYP2C9, luciferin-H conversion, luminescence; hits give high values; factor 1 = untreated enzyme, 0 = blocked. activation factor at 5 µM. hit rate 1.4% among 96,000. AID 1024;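 active = activation factor of 2 or more for CYP2C9 at a 5 µM dose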;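 also: 0 = sulfaphenazole-blocked wells and 1 = vehicle-only wells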
sEH act: soluble epoxide hydrolase (human) activation; hit rate 0.04% among 91,000; purified human sEH enzymatic activity, activator screen; activation, % at 2 µM; P34913; in the data active = activation above about 37%
CYP2C19 inhib: human CYP2C19 inhibition; CYP2C19 Supersomes, luciferin-H EGE luminescence, 30 min; inhibition, % at 5 µM; hit rate 21% among 96,000; AID 778;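 active = CYP2C19 inhibition above a set limit at 5 µM in the primary screen, cut at about 50% in these data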;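 also: plate controls were negative control wells for no effect and 2.5 mM tranylcypromine positive control for full effect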
The depositor's hits bear a star; nt = not tested or not shown.

SMILES	CYP2C19 act	CYP2C9 inh	sEH inh	CYP2C9 activ	sEH act	CYP2C19 inhib
CC(=O)Nc1cccc(C(=O)OC(C(=O)c2ccc(C)cc2)c2ccccc2)c1 (stereo not given)	0.6	76*	-20	0.2	19	36
CCn1c(SCC(=O)NC2CCCc3ccccc32)nnc1-c1cccs1 (stereo not given)	0.8	43	nt	0.6	nt	19
Cc1c(=O)n(OCc2c(F)cccc2F)c2ccccc2[n+]1[O-]	nt	nt	-15	nt	15	nt
Cc1ccc(-c2ccc(=O)n(CC(=O)Nc3cccc(C(=O)N4CCN(C)CC4)c3)n2)cc1	0.9	2	5	1	-1	9
O=C(CC1CCCC1)OCn1nnc2ccccc2c1=O	0.8	17	nt	0.8	nt	23
Cc1ccc(SCCCn2cncn2)cc1	0.2	31	2	0.7	-1	84*
c1ccc(-c2nnc(SCc3cn4ccsc4n3)o2)cc1	0.3	-3	0	1	0	69*
CCOC(=O)Cn1nc(-c2ccccc2)ccc1=O	0.8	6	-11	0.9	10	19
Cn1cnc([N+](=O)[O-])c1Sc1ncccc1N	1	6	-2	0.9	4	1
Cc1nn(Cc2ccc([N+](=O)[O-])cc2)c(=O)n1N(C)c1ncc(C(F)(F)F)cc1Cl	0.6	3	-2	1	2	43
COc1cc(/C=N/NC(=O)Nc2cccc3nsnc23)cc(OC)c1OC	0.9	56*	-18	0.4	21	5
CCOc1ccccc1NC(=O)CCS(=O)(=O)c1cccc2nonc12	0.3	8	nt	0.9	nt	67*
CC1CCc2nc(NC(=O)c3ccco3)sc2C1 (stereo not given)	0.3	56*	nt	0.4	nt	66*
Cc1cc(-c2nnc3n2CCCCC3)c(C)n1-c1ccccc1	0.7	51*	0	0.5	1	34
Cc1cccc(N2C(=S)N=C(Nc3c(C)cccc3C)C23CCOC(C)(C)C3)c1 (stereo not given)	1.1	-14	11	1.1	-8	-14
CCOc1ccc(NC(=O)Nc2ccc3c(c2)nnn3C)cc1	1.2	-23	nt	1.2	nt	-24
COc1ccc(NC(=O)Nc2nnc(-c3ccccc3SCc3ccccc3)s2)cc1	0.9	12	8	0.9	-11	5
O=C(CSc1nc2c(c(C(F)(F)F)n1)CCc1ccccc1-2)NCc1ccccc1	nt	nt	5	nt	0	nt
CCN(CC)S(=O)(=O)c1ccc(NS(=O)(=O)c2ccc(F)cc2)cc1	1	86*	8	0.1	-8	5
O=C(CN1CCCN(Cc2ccc(F)cc2Cl)C1=O)NC1CCCCCC1	1	1	6	1	-6	1
O=C(OCC(=O)N1CCc2ccccc21)c1ccc(Cl)nc1	0.8	7	15	0.9	-17	17
Cc1nnc(Sc2nc3c(c(=O)[nH]c(=O)n3C)n2CCCc2ccccc2)s1	0.7	60*	-15	0.4	17	27
O=C1c2ccccc2NC2(CCCCC2)N1c1ccc(O)cc1	0.7	56*	9	0.4	-6	32
Cc1ccc(-n2nnnc2SCC(=O)Nc2c(C)n(C)n(-c3ccccc3)c2=O)cc1	1	-81	-3	1.8	5	-1
COc1ccc(CNC(=O)C2CCCN(S(=O)(=O)c3cnc[nH]3)C2)cc1 (stereo not given)	0.2	46	nt	0.5	nt	78*
SMILES	CYP2C19 act	CYP2C9 inh	sEH inh	CYP2C9 activ	sEH act	CYP2C19 inhib
Cc1ccc(S(=O)(=O)CCCS(=O)(=O)c2ccc(C)cc2)cc1	0.5	38	-5	0.6	7	52*
COc1ccccc1C1C(C(=O)NCc2ccccc2)=C(C)Nc2ncnn21 (stereo not given)	0.9	9	nt	0.9	nt	13
Cc1cc(C)n(-c2ncc(-c3ccccc3)nn2)n1	0.9	-15	4	1.2	-5	12
Cc1ccccc1S(=O)(=O)Cc1ccc(C(=O)N2CCN(c3cccc(C)c3C)CC2)o1	0.5	73*	nt	0.3	nt	49
CCOC(=O)c1sc(NC(=O)CSc2nnnn2-c2ccc(C)cc2)c(C(=O)OCC)c1C	0.5	80*	-4	0.2	2	48
Cc1ccc(S(=O)(=O)N2CCCN(S(=O)(=O)c3ccc(C)cc3)CC2)cc1	0.9	-66	7	1.7	-8	8
Cc1cccc(NC(=O)C2CCN(S(=O)(=O)c3cccc4cccnc34)CC2)n1	0.2	-128	-6	2.3*	8	78*
C=CCNC(=O)c1ccccc1NC(=O)c1ccccc1	0.7	49	-12	0.5	12	27
O=S(=O)(c1ccccc1)c1nc(-c2ccco2)oc1N1CCOCC1	0.6	14	14	0.9	-16	39
O=C(NCc1ccco1)c1ccc(Cn2c(=O)c3ccccc3n(Cc3ccc(Cl)cc3)c2=O)cc1	0.2	86*	3	0.1	-1	76*
CCc1cc(=O)oc2cc3oc(C)c(C)c3cc12	0.6	17	nt	0.8	nt	44
